Results as given in PubChem BioAssay AID1851 (National Center for Advancing Translational Sciences (NCATS), 2009).
Among all 16,000 compounds or so, about 2,600 (16%) were called active. Not shown: some 20% with an inconclusive outcome. The call rests on the fitted dose curve; in most records, active means well fitted curve in the direction sought with a large enough effect; inconclusive means small, poorly fitted or top-dose-only effect, or effect the other way; inactive means no such curve, though single readings can be large or run the other way. Only a sample is shown.

Each compound was assayed against Cytochrome P450 2D6 (Homo sapiens) (UniProt P10635) (assay: Cytochrome panel assay with activity outcomes). Details: recombinant CYP, pro-luciferin dealkylation, luminescence, p450-cyp2d6; series mostly up to 57.1 µM.
Sequence of Cytochrome P450 2D6 (Homo sapiens) (P10635 whole entry, looked up): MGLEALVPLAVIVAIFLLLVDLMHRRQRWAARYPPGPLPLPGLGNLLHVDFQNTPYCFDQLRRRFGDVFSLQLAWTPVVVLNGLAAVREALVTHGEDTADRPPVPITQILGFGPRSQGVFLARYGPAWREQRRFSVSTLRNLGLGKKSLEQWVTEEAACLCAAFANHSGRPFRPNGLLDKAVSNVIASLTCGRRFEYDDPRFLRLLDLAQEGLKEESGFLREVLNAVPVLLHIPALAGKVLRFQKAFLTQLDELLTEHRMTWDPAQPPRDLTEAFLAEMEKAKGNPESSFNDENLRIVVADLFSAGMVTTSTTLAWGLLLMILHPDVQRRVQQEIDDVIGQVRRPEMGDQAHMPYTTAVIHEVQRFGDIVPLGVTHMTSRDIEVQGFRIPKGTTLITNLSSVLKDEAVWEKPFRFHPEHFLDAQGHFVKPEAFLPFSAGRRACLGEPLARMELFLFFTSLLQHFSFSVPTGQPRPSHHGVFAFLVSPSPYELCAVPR
On the % scale 0 is the no-effect control and ±100 the full control effect.

AC50, active:
O=C(c1ccncc1)N1CCC2(CC1)CN(C(c1ccccc1)c1ccccc1)C2 0.0251 µM
COc1ccc2c(c1)N(CC[C@H]1CCCCN1C)c1ccccc1S2 0.0501 µM
Cc1ccc(OCC(O)Cn2c3ccccc3c3ccccc32)cc1 (stereo unspecified) 6.31 µM
COc1ccccc1CN1CCCC2(CCN(C(=O)c3ccncc3)CC2)C1 3.16 µM
COc1ccccc1-c1cncnc1NCc1cccs1 15.8 µM
CCCN(CCO)Cc1ccc(F)c(Br)c1 7.94 µM
Cc1cccc(NC(=O)CSc2nnc(-c3ccco3)c(-c3ccco3)n2)c1C 12.6 µM
CCCCN(C)CCCNC(=O)CS(=O)Cc1nc(-c2ccc(OC)c(OC)c2)oc1C (stereo unspecified) 11.2 µM
CN(C)c1ccc(-c2nccc(Nc3ccc(F)cc3)n2)cc1 20 µM
Clc1ccc(CC[C@H](Cn2ccnc2)Sc2c(Cl)cccc2Cl)cc1 1.26 µM
COc1ccc(-c2coc3cc(OC)cc(O)c3c2=O)cc1 0.0355 µM
O=C(NCCc1ccc(Cl)cc1)Nc1cccc(Cl)c1 0.891 µM
Cc1cc(S(=O)(=O)NCCCN2CCOCC2)ccc1F 12.6 µM
Cc1ccc2ccccc2c1CSc1nc(N)nc2c1ncn2CC(C)C 3.98 µM
Cc1c(C)n(C(=O)CN2CCC(C)CC2)c2ccccc12 3.16 µM
O=C(CSc1ccc(Cl)cc1)Nc1cccc(NC(=O)c2ccco2)c1 6.31 µM
C/C(=N\NC(=O)CSCc1ccc(Cl)cc1)c1ccc2c(c1)OCCO2 0.562 µM

AC50, inactive:
CC1(C)O[C@H]2C[C@@H]3[C@H]4CCC5=CC(=O)CC[C@@]5(C)[C@]4(F)[C@@H](O)C[C@@]3(C)[C@@]2(C(=O)CCl)O1
O=c1cnc2cnc(Nc3ccccc3)nc2n1C1CC1
COc1ccc(C(=O)N2CCC3(CCCN(C(=O)Nc4cccc(F)c4)C3)CC2)cc1
CCC/C=C(\CCC)C(NC(=O)c1ccc(-c2ccccc2)cc1)c1ccc(C(=O)OC)cc1 (stereo unspecified)
CCN1C(=O)CC(N2CCN(CC(=O)NC(C)C)CC2)C1=O (stereo unspecified)
Cc1ccc(Cl)c(Nc2ccccc2C(=O)O)c1Cl
O=c1c(CCc2ccccc2)nc2cnc(Oc3ccccc3)nc2n1C1CC1
CC(=O)CC(=O)[C@@]1(O)CC[C@@H]2[C@@H]3C=C(C)C4=CC(=O)CC[C@@H]4[C@H]3CC[C@]21C
Nc1c(-c2ccccc2)cnn1-c1cccc([N+](=O)[O-])c1
Cc1cc(NC(=O)c2cccc(F)c2)no1
O=C(c1ccco1)N1CCC2(CC1)CN(c1cccc(-c3ccccc3)c1)C2
COc1ccc(NC(=O)N2CCCC3(CCN(C(=O)c4cc(C(F)(F)F)cc(C(F)(F)F)c4)CC3)C2)cc1
N#Cc1ccccc1NC(=O)Nc1cccs1
O=c1c(-c2ccc(F)cc2)nc2cnc(N3CCOCC3)nc2n1C1CC1
Cc1nc2ccc3nc(NC(=O)c4ccc(S(=O)(=O)N5CCOCC5)cc4)sc3c2s1
COc1ccc([C@@H]2CNC(=O)C2)cc1OC1CCCC1
O=C(Nc1ccc(F)cc1Cl)c1ccc2c(=O)n3c(nc2c1)CCCCC3
COc1cccc(C(=O)NCCN2CCOCC2)c1
Cc1cc(Oc2ccccc2)nc(NCc2ccccc2)n1
O=C(Oc1ccccc1)N1CCC2(CCCN(c3ccccc3)C2)CC1
CN(C)C(N)=NCCC[C@H](N)C(=O)O
CCC1NC(=S)N(C2CCCCC2)C1=O (stereo unspecified)
Cn1ncc2c(Nc3cccc(C(=O)O)c3)ncnc21
Oc1cc(O)c2c(c1)O[C@H](c1ccc(O)c(O)c1)[C@H](O)C2
COc1cc(C(=O)Nc2cc(C(F)(F)F)ccc2Cl)cc(OC)c1OC
O=C(c1cnccn1)N1CCC2(CC1)CN(c1ccncc1)C2
CCCCc1nc(SCC(=O)Nc2ncccn2)n[nH]1
COC(=O)C1(C)C=C2C(=C(c3ccccc3)C(=O)C2C)CN1 (stereo unspecified)
Cn1c(=O)c2c3c(sc2n2cnnc12)CCC3
O=c1c(-c2ccccc2)nc2cncnc2n1C1CC1
O=S(=O)(c1ccccc1S(=O)(=O)N1CCCCC1)N1CCCCC1
CCc1ccc(-c2csc(NC(=O)C3CCCO3)c2C(=O)OC(C)C)cc1 (stereo unspecified)
O=C(NC(=S)NNC(=O)c1cccs1)c1ccco1
O=C(CCNC(=O)c1ccc(Br)o1)NCc1ccccn1
CCOC(=O)C(C)Sc1nnc(CNC(=O)c2ccc(OC)cc2)n1C1CCCCC1 (stereo unspecified)
CC1(C)CCCN(C(=O)c2coc(=O)c(Br)c2)C1
COc1ccc(C2/C(=C(/O)c3ccc4c(c3)CC(C)O4)C(=O)C(=O)N2CCN2CCOCC2)cc1 (stereo unspecified)
COC(=O)C(C(=O)OC)C(C[N+](=O)[O-])c1ccc(OC)c(OC)c1 (stereo unspecified)
CCOC(=O)C1C(=O)C=C(c2ccc(C)cc2)CC1c1ccco1 (stereo unspecified)
COC(=O)CSc1nnc(CNc2ccc(Cl)cc2)n1-c1ccccc1
Cc1ccc2nc(NC(=O)CSc3nc4c(c(=O)n3C)SC(C)C4)sc2c1 (stereo unspecified)
CC12CS(=O)(=O)CC1SC(=S)N2c1ccccn1 (stereo unspecified)
Cc1ccc(-c2csc(N3CCC(NS(=O)(=O)c4ccc5c(c4)OCCO5)CC3)n2)cc1
CCCCCCN(CCCCCC)C(=O)Cc1c(-c2ccc(F)cc2)[nH]c2ccccc12
CS(=O)(=O)N1CCC[C@@]2(CCN(c3ccccc3)C2)C1
COc1ccc(C(=O)Nc2ccc(C(=O)OCC(=O)c3ccccc3)cc2)cc1
CCNc1ncc2nc(-c3ccc(OC)cc3)c(=O)n(CCOC)c2n1
COC(=O)[C@@]1(Cc2ccc(F)cc2)[C@@H]2[C@@H](CC(=O)[C@H]2CC(=O)C(=O)N(C)C)CN1C(=O)c1ccccc1
Cc1ccc(-c2ccc(=O)n(CC(=O)NCCN(C)C)n2)cc1
CCC(=O)Nc1cccc(NC(=O)c2cccc([N+](=O)[O-])c2)c1
CCS(=O)(=O)N1CCC(C(=O)NCc2ccccc2OC)CC1
Cc1cccc2cc(=O)[nH]c(C)c12
O=C(NC(NCc1ccccc1)C(Cl)(Cl)Cl)c1cccnc1 (stereo unspecified)
Cc1c(C(c2cccc([N+](=O)[O-])c2O)c2c(C)n(C)n(-c3ccccc3)c2=O)c(=O)n(-c2ccccc2)n1C
CCOC(=O)CCCNC(=O)c1cncc(Br)c1
CSc1nc(-c2ccccc2)nn1C(=O)c1ccccc1
Cc1cnc(NC(=O)CCCc2nc3ccccc3s2)s1
Cc1ccc(O)c(-c2cc(C(F)(F)C(F)F)nc(-c3ccccc3)n2)c1
CN(C)C(=O)c1ccc(-c2nc(NC3CCNCC3)c3ccccc3n2)cc1
COCCn1c(=O)c(-c2cccc(C#N)c2)nc2cnc(Oc3ccccc3)nc21
CN[C@H](CC(=O)O)C(=O)O
CCOC(=O)c1cnc(-c2ccccc2)nc1Oc1ccccc1
Cc1noc(C)c1-c1nccc(Nc2ccc(F)cc2)n1
CC1CCN(c2cc(N3CCC(C)CC3)c([N+](=O)[O-])cc2/C=C(\C#N)c2nn(-c3ccccc3)c(N)c2C#N)CC1
O=C(O)CP(=O)(O)O
COCCCn1c(=S)[nH]c2ncccc2c1=O
CCOc1ccc(-c2nnc3n2N=C(c2ccc(OC)cc2)CS3)cc1
Cc1ccc(NCCC(=O)c2ccc(Cl)cc2)cc1
Cc1cccc(C2NC(=O)c3c(sc(C)c3C)N2)c1O (stereo unspecified)
Cc1cc2cc3c(C)cc(=O)oc3c(C)c2o1
COC(=O)c1ccc(NC(=O)C2CCCCC2C(=O)O)cc1 (stereo unspecified)
O=c1c2ccc(Cl)cc2nc(-c2cccc(C(F)(F)F)c2)n1O
O=C(Cn1cnc2ccccc2c1=O)Nc1nnc(SCc2ccccc2)s1

activity, negative = inhibition, inactive:
NC(N)=N/N=C\c1ccc(C2CCNCC2)cc1 -11% [at 11.4 µM]
O=C(Nc1cccc2cccnc12)[C@@H]1[C@@H](C(=O)O)[C@H]2CC[C@@H]1O2 5.88% [at 11.4 µM]
O=C(CCCc1ccccn1)c1ccccc1 -16.5% [at 11.4 µM]
N[C@H](C(=O)O)[C@@H](O)c1cnc[nH]1 10.8% [at 11.4 µM]
C[C@]12CC[C@H]3c4ccc(OC[C@H]5CO5)cc4CC[C@H]3[C@H]1CC[C@@H]2O -13.3% [at 11.4 µM]
COc1ccc2nccc(SCC(=O)O)c2c1 -10.3% [at 11.4 µM]
Cc1cc(Cl)nc(NC(=O)CSc2ccc(Cl)cc2)n1 18.7% [at 11.4 µM]
CC(C)CO/N=C1/[C@H]2O[C@@H]2[C@@H](O)[C@H]2[C@H]1CCn1c(=O)n(-c3ccccc3)c(=O)n12 12.6% [at 11.4 µM]
O=C(O)Cc1cc(Cl)ccc1O 16.8% [at 11.4 µM]
Cn1c(=O)c2c(ncn2CN2CCN(Cn3cnc4c3c(=O)n(C)c(=O)n4C)CC2)n(C)c1=O -3.86% [at 11.4 µM]
CO[C@@H]1COC(=O)CC=C[C@@H](C)[C@@H]2C=C[C@@H](O)[C@@H](COC(=O)C/C=C\[C@H]1C)O2 20% [at 11.4 µM]
